# Bioassay records: PubChem BioAssay, The Scripps Research Institute Molecular Screening Center
# hcDAF-12 act – H. contortus DAF-12 activation, primary screen; HEK293 hcDAF-12 lit1-tk-luc reporter, luminescence; 0% DMSO, 100% Δ7-dafachronic acid; 1.4% of 370,000 active; activation, % at 6.8 µM;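 active = activation above the mean of all tested compounds plus 3 SD, cut at about 5.5% in these data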;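 also: 100% = response to 3 µM Δ7-dafachronic acid high control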
# DAX1 inh-1 – NR0B1 (DAX1) inhibition; HEK293 Gal4-DAX1 luciferase reporter, luminescence; AID 504766; P51843; inhibition, % at 6.75 µM; 0.99% of 340,000 active;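 active = inhibition above the mean over all tested compounds plus 3 SD, cut at about 4.2% in these data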;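 also: 0% = DAX1-transfected cells with DMSO and 100% = empty-vector control cells with DMSO; inhibition shows as a rise in luminescence from relieved DAX1 repression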
# DAX1 inh-2 – blocks DAX1 repression of SF-1 activated StAR promoter | HEK293T StAR-luciferase reporter, SF-1/DAX-1 repression relief | inhibition, % at 6.8 µM | 1.1% of 370,000 active;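 active = inhibition above the mean over all tested compounds plus 3 SD, cut at about 3.6% in these data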;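 also: 0% = DAX-1 cells with DMSO and 100% = cells lacking DAX-1 with DMSO; higher inhibition means more luminescence from relief of DAX-1 repression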
# ssDAF-12 act – activates DAF-12 receptor from parasite S. stercoralis. HEK293 ssDAF-12/GRIP1 lit1-tk-luc reporter, luminescence; % of 3 µM dafachronic acid response. activation, % at 6.8 µM. 1% of 370,000 active. AID 652126;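 active = activation above the mean over all tested compounds plus 3 SD, cut at about 0.9% in these data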;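 also: 0% = DMSO-only wells and 100% = 3 µM delta7-dafachronic acid wells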
# hgDAF-12 ag – activates the H. glycines DAF-12 receptor ligand-binding domain; HEK293 GAL4-hgDAF12 UAS-luciferase reporter, agonist luminescence; normalized to butyrate control; activation, % at 6.8 µM; 1.8% of 370,000 active;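 active = activation above a cutoff set at the mean of all screened compounds plus 3 SD, cut at about 10% in these data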;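 also: 0% = DMSO wells and 100% = sodium butyrate wells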
# DAX1 conf – NR0B1 (human) inhibition, confirmation. shares compounds with DAX1 inh-2. HEK293T StAR-promoter luciferase reporter, SF-1/DAX-1 repression. inhibition, % at 6.8 µM. 87% of 2,400 active. AID 652134;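 active = inhibition above the average of every tested compound plus 3 SD, cut at about 3.8% in these data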;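 also: 0% = DAX-1 cells with DMSO and 100% = no DAX-1 control cells with DMSO; active compounds raise luminescence by relieving repression of the StAR reporter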
# Target sequence (P51843 whole entry, looked up): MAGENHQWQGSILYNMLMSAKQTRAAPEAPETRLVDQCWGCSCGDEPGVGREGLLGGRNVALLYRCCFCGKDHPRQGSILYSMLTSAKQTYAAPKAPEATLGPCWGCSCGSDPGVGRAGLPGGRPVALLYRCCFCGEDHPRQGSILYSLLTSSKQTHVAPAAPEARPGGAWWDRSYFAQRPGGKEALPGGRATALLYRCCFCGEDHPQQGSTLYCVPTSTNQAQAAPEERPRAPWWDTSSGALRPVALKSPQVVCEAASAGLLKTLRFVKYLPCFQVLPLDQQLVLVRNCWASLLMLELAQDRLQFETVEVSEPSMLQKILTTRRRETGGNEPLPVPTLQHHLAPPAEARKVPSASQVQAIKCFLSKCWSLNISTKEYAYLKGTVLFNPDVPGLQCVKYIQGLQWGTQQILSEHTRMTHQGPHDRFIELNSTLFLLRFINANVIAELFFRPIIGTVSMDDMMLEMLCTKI
# SF1 AF2mut Luc – nonselective inhibitor or artifact in SF-1 mutant DAX1 counter-screen. shares compounds with DAX1 inh-2. HEK293 StAR-luciferase, SF-1 AF2 mutant, luminescence. inhibition, % at 6.8 µM. 78% of 2,400 active. AID 652136;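 active = inhibition above the mean of all tested compounds plus 3 SD, cut at about 3% in these data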;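 also: 0% = DAX-1 transfected cells with DMSO and 100% = cells without DAX-1 with DMSO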
# Numbers without * were called inactive; . = not tested or not shown. Rows were chosen to be rich in hits. Some 4.1% of all compounds tested hit in one or more screens of this group.
SMILES,hcDAF-12 act,DAX1 inh-1,DAX1 inh-2,ssDAF-12 act,hgDAF-12 ag,DAX1 conf,SF1 AF2mut Luc
CN(C)C=Nc1ccc(Cn2cnc3nc4ccc(Cl)cc4cc3c2=O)cc1,4.5,.,0.9,-0.3,2.4,.,.
CCOC(=O)C1CCN(C(=O)c2cc3cc4ccc(C)cc4nc3o2)CC1,2.0,0.5,7.5*,-0.4,7.4,8.0*,4.9*
CCOc1ccc(N(CC(=O)Nc2ccc(C)cc2)S(=O)(=O)c2c(C)noc2C)cc1,0.5,2.9,-0.4,-1.6,1.3,.,.
CC(=O)NC(CC(=O)N1CCN(C(C)=O)CC1)c1ccccc1 (configuration not stated),0.0,-0.3,5.3*,-0.6,1.1,2.6,0.2
CCCCNc1ccc2c(c1)C1CC2CCN1C(=O)OCc1ccccc1 (configuration not stated),4.3,2.0,7.0*,-0.2,2.9,8.3*,1.9
O=C(CSc1nnc(-c2ccccc2F)o1)N1CCNC1=O,5.5,1.2,7.7*,-0.3,9.7,11.4*,6.8*
Cc1ccc(-c2nc3ccc(C)cn3c2Cc2ccccc2C(F)(F)F)cc1,2.7,.,5.7*,-0.5,12.4*,5.0*,4.1*
CCC(=O)Nc1nc2cc(OC)ccc2s1,-0.2,3.6,1.1,-1.4,9.2,.,.
CCC1(O)CC2CN(CCc3c([nH]c4ccccc34)C(C(=O)OC)(c3cc4c(cc3OC)N(C=O)C3C(O)(C(=O)OC)C(OC(C)=O)C5(CC)C=CCN6CCC43C65)C2)C1 (configuration not stated),1.7,2.5,5.2*,-0.5,-6.8,21.1*,-6.2
O=C1c2ccccc2C(=O)N1CSc1nnc(Nc2ccccc2F)s1,-0.4,-2.0,1.4,-1.4,-0.7,.,.
O=C(CSc1nnc(-c2ccccn2)o1)Nc1ccccc1F,4.7,1.4,14.2*,0.0,12.4*,14.6*,6.3*
CCOC(=O)N1CCN(C(=O)c2cc(COc3c(F)cccc3F)on2)CC1,3.1,1.2,7.8*,0.8,11.5*,8.9*,5.7*
O=C(Nc1ncccc1O)c1ccc(NS(=O)(=O)c2ccc3[nH]c(=O)[nH]c3c2)cc1,-0.6,2.1,14.7*,-0.4,5.0,19.1*,14.7*
COc1ccc2cc3cc(C(=O)N4CCCCCC4)oc3nc2c1,.,-0.9,.,.,.,.,.
Cc1ccc2nc(-c3ccccc3)c(Cc3ccccc3C(F)(F)F)n2c1,3.8,.,4.7*,-0.1,8.7,3.8*,3.8*
O=C(N/N=C/c1c[nH]c2ccc(Br)cc12)c1ccncc1,0.5,-1.4,-0.5,-1.6,-1.5,.,.
O=C(COC(=O)/C=C/c1ccc([N+](=O)[O-])cc1)Nc1ccc(F)cc1,0.4,-0.1,-1.3,-1.1,0.9,.,.
CSc1ccccc1OCc1cc(C(=O)N2CCSCC2)no1,5.1,2.3,5.3*,-0.6,11.6*,5.4*,3.4*
O=C(NCCN1C(=O)C2C3C=CC(C3)C2C1=O)c1cc(F)cc(F)c1 (configuration not stated),-0.9,.,-0.7,-1.2,6.6,.,.
O=c1[nH]c(COc2ccc(Br)cc2Cl)nc2ccccc12,2.8,1.9,7.4*,-0.5,6.0,7.7*,4.8*
O=C(Nc1ccc2c(c1)CCC2)Nc1ccc(F)cc1F,1.8,1.6,5.5*,-0.3,11.0*,9.9*,6.9*
COc1ccccc1CNC(=O)NC1CCN(CC(=O)Nc2ccc3c(c2)OCCO3)CC1,-3.2,.,-0.7,-1.3,-0.5,.,.
O=C(CSc1nc2ccccc2n1Cc1ccccc1)NN=Cc1c[nH]c2ccccc12,3.4,.,-0.9,-0.6,1.3,.,.
COc1ccc(C(=O)C2(C(=O)NCc3ccccc3)CC(c3ccccn3)=NO2)cc1 (configuration not stated),-1.2,.,0.2,-1.1,-3.4,.,.
Cc1[nH]nc2c1C(c1ccc(Br)cc1)N(Cc1ccccc1)C2=O (configuration not stated),-0.9,.,-0.6,-1.3,-3.6,.,.
SMILES,hcDAF-12 act,DAX1 inh-1,DAX1 inh-2,ssDAF-12 act,hgDAF-12 ag,DAX1 conf,SF1 AF2mut Luc
CCCN(CCC)c1ncnc2c1cnn2-c1ccc(OC)cc1,4.6,0.6,5.3*,0.3,10.2,14.0*,3.1*
O=C(Nc1ccc(F)cc1)Nc1ccc2c(c1)CCC2,-0.4,1.9,5.2*,0.1,6.9,4.2*,3.1*
Fc1ccccc1-c1n[nH]c(=S)n1N=Cc1ccc(OCc2ccccc2)cc1,-2.6,.,-0.4,-1.6,3.2,.,.
COC(=O)C1=C(C)N(C)C(=NCc2ccc(C(F)(F)F)cc2)NC1c1cccc(F)c1 (configuration not stated),-1.0,.,0.0,-1.1,3.1,.,.
Cc1nn(-c2ccccc2)c(C)c1C(=O)OCC(=O)Nc1ccccc1F,1.6,0.9,7.4*,0.2,10.2,7.0*,3.6*
c1ccc2cc(OCc3nc4ccccc4[nH]3)ccc2c1,3.9,2.6,4.8*,0.0,10.8*,14.7*,7.6*
CCc1ccc(C2C(C(=O)O)c3ccccc3C(=O)N2C)cc1 (configuration not stated),-0.1,0.6,-0.3,-0.6,-0.2,.,.
O=c1[nH]c(Cc2ccccc2)nc2scc(-c3ccccc3)c12,-1.9,-0.1,0.1,-1.2,0.9,.,.
COc1ccc(-c2cn3cc(C)ccc3n2)cc1F,5.6*,-1.6,4.8*,-0.3,10.4,11.5*,1.4
Cc1ccsc1C(=O)NNC(=O)C1C2C=CC(C2)C1C(=O)O (configuration not stated),9.5*,2.7,5.2*,1.1*,17.1*,3.8*,2.3
Cc1cccc(-n2ncc3c(N)ncnc32)c1,1.9,-0.1,2.2,-0.9,5.7,.,.
Cn1nccc1C(=O)Nc1ccc2c(c1)OCO2,1.7,0.5,4.7*,-0.5,8.8,5.8*,3.9*
Cc1ccc(C)c(OCc2cc(C(=O)N3C[C@@H](C)O[C@@H](C)C3)no2)c1,0.6,2.1,4.6*,-0.8,8.8,4.8*,4.2*
CC1(c2ccc(OC(F)F)cc2)NC(=O)N(CC(=O)Nc2ccccc2)C1=O (configuration not stated),1.0,-0.2,0.6,-0.5,1.7,.,.
C=CCNC(=S)N(C)[C@H]1C[C@H]2c3cc(-c4ccccc4C)ccc3CCN2C[C@H]1[C@H](C)O,-1.7,.,0.0,-1.4,-2.9,.,.
O=C(NC1CCCC1)C1CSCCS(=O)(=O)N1Cc1ccc(F)cc1 (configuration not stated),-0.1,.,-0.1,-0.8,1.1,.,.
COC(=O)C1CCN(C(=O)COC(=O)c2ccc(=O)n(Cc3ccccc3)n2)CC1,-0.1,0.2,2.0,-1.4,0.9,.,.
CCOc1ccc(-c2cn3ccccc3n2)cc1,5.8*,-3.2,9.9*,0.2,10.1,13.9*,4.4*
Cc1ccc(CN2CCCCC(NC(=O)c3cccc([N+](=O)[O-])c3)C2=O)cc1 (configuration not stated),-1.8,.,-1.7,-0.6,-1.6,.,.
COc1cc(C(=O)NC2CCCCN(C)C2=O)cc(OC)c1OC (configuration not stated),0.3,.,0.5,-1.4,-0.2,.,.
C=CCN1C[C@@H](COCc2ccccc2)Oc2cc(F)ccc2S1(=O)=O,-2.6,.,-1.0,-1.9,-0.1,.,.
CC(C)c1nnc(NC(=O)c2ccc3ccccc3c2)s1,5.7*,1.6,11.8*,0.0,12.8*,12.6*,8.1*
